From PubChem BioAssay (NCI)
The panel holds about 79,000 compounds, 15% with a hit somewhere; the sample as a whole holds those more often. A number with no mark means an inactive call. The source made the active and inactive calls. Cut-off read from the data, not from the text of the source: active = growth inhibition above about 70%; inactive = the rest.

Assays:
[1] = NCI Yeast Anticancer Drug Screen. Data for the rad50 strain (AID 155);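 note: 0% = growth of vehicle-only cultures of the same strain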; conditions: S. cerevisiae rad50 strain growth inhibition, stronger effect = higher value
How it was run: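 Inhibition values express reduced yeast growth in compound-treated cultures relative to vehicle-treated controls.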

[2] = NCI Yeast Anticancer Drug Screen. Data for the mec2-1 strain (AID 157); conditions: S. cerevisiae mec2-1 strain, stronger effect = higher value
How it was run: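 Each compound was tested on mec2-1 yeast, a strain altered in DNA damage repair or cell cycle control. Growth inhibition is reported relative to vehicle.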

[3] = NCI Yeast Anticancer Drug Screen. Data for the sgs1 mgt1 strain (AID 161);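 note: 0% = growth of cultures given vehicle only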; conditions: S. cerevisiae sgs1 mgt1 strain, stronger effect = higher value
How it was run: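 Test agents were incubated with a DNA-repair-mutant yeast strain. Growth was then read and compared against vehicle-treated controls.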

[4] = NCI Yeast Anticancer Drug Screen. Data for the cln2 rad14 strain (AID 165);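 note: 0% = growth equal to vehicle treated cultures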; conditions: S. cerevisiae cln2 rad14 strain, stronger effect = higher value
How it was run: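 Test compounds were added to cln2 rad14 yeast cultures; inhibition of growth was then determined by comparison with vehicle treatment.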

[5] = NCI Yeast Anticancer Drug Screen. Data for the bub3 strain (AID 167); conditions: S. cerevisiae bub3 mutant strain, stronger effect = higher value
How it was run: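 Steps: expose the mutant yeast strain to compound; grow alongside vehicle-treated cultures; measure growth; express inhibition against the vehicle cultures.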

[6] = NCI Yeast Anticancer Drug Screen. Data for the mlh1 rad18 strain (AID 175); conditions: S. cerevisiae mlh1 rad18 strain growth inhibition, stronger effect = higher value
How it was run: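 Inhibition values reflect reduced growth of mutant yeast versus vehicle-treated controls following compound exposure; the mutations affect DNA damage repair.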

[7] = at 5.0 µM (retest, dose inferred, filed as 0.5)
[8] = at 50.0 µM (retest, dose inferred, filed as 5.0)

CC12CCC3C(CCC4Cc5nc6nnnn6cc5CC43C)C1CCC2O (stereo not given)
growth inhibition [1, 7]: 4%
growth inhibition [1, 8]: 79% (active)
growth inhibition ([1]; at 50.0 µM): 55%
growth inhibition [2, 7]: 20%
growth inhibition [2, 8]: 71% (active)
growth inhibition ([2]; at 50.0 µM): 40.9%
growth inhibition [3, 7]: 14%
growth inhibition [3, 8]: 85% (active)
growth inhibition ([3]; at 50.0 µM): 51%
growth inhibition [4, 7]: 4%
growth inhibition [4, 8]: 44%
growth inhibition ([4]; at 50.0 µM): 29.6%
growth inhibition [5, 7]: 2%
growth inhibition [5, 8]: 38%
growth inhibition ([5]; at 50.0 µM): 53.8%
growth inhibition [6, 7]: 11%
growth inhibition [6, 8]: 82% (active)
growth inhibition ([6]; at 50.0 µM): 47%

CCNC(=O)OOC(C)(C)C
growth inhibition [1, 7]: 16%
growth inhibition [1, 8]: 93% (active)
growth inhibition ([1]; at 50.0 µM): 74.7% (active)
growth inhibition [2, 7]: 6%
growth inhibition [2, 8]: 83% (active)
growth inhibition ([2]; at 50.0 µM): 19.7%
growth inhibition [3, 7]: 4%
growth inhibition [3, 8]: 94% (active)
growth inhibition ([3]; at 50.0 µM): -5.55%
growth inhibition [4, 7]: -2%
growth inhibition [4, 8]: 77% (active)
growth inhibition ([4]; at 50.0 µM): -17.8%
growth inhibition [5, 7]: -2%
growth inhibition [5, 8]: 72% (active)
growth inhibition ([5]; at 50.0 µM): 1.45%
growth inhibition [6, 7]: 19%
growth inhibition [6, 8]: 96% (active)
growth inhibition ([6]; at 50.0 µM): 21.7%

O=[N+]([O-])c1ccc([N+](=O)[O-])c2nsnc12
growth inhibition [1, 7]: 98% (active)
growth inhibition [1, 8]: 97% (active)
growth inhibition ([1]; at 50.0 µM): 99.5% (active)
growth inhibition [2, 7]: 90% (active)
growth inhibition [2, 8]: 98% (active)
growth inhibition ([2]; at 50.0 µM): 99.5% (active)
growth inhibition [3, 7]: 48%
growth inhibition [3, 8]: 99% (active)
growth inhibition ([3]; at 50.0 µM): 99.3% (active)
growth inhibition [4, 7]: 77% (active)
growth inhibition [4, 8]: 98% (active)
growth inhibition ([4]; at 50.0 µM): 99.3% (active)
growth inhibition [5, 7]: 98% (active)
growth inhibition [5, 8]: 98% (active)
growth inhibition ([5]; at 50.0 µM): 99.2% (active)
growth inhibition [6, 7]: 79% (active)
growth inhibition [6, 8]: 97% (active)
growth inhibition ([6]; at 50.0 µM): 99% (active)

ClC1CCCCC1[Se](Cl)(Cl)C1CCCCC1Cl (stereo not given)
growth inhibition [1, 7]: 34%
growth inhibition [1, 8]: 98% (active)
growth inhibition ([1]; at 50.0 µM): 99% (active)
growth inhibition [2, 7]: 45%
growth inhibition [2, 8]: 100% (active)
growth inhibition ([2]; at 50.0 µM): 98.7% (active)
growth inhibition [3, 7]: 12%
growth inhibition [3, 8]: 99% (active)
growth inhibition ([3]; at 50.0 µM): 99.5% (active)
growth inhibition [4, 7]: -15%
growth inhibition [4, 8]: 99% (active)
growth inhibition ([4]; at 50.0 µM): 97.9% (active)
growth inhibition [5, 7]: 8%
growth inhibition [5, 8]: 99% (active)
growth inhibition ([5]; at 50.0 µM): 95.6% (active)
growth inhibition [6, 7]: 43%
growth inhibition [6, 8]: 99% (active)
growth inhibition ([6]; at 50.0 µM): 98.8% (active)

CC(=O)[O-].O=[N+]([O-])c1ccc([O-])c(C=NCCN=Cc2cc([N+](=O)[O-])ccc2[O-])c1.[Mn+3]
growth inhibition [1, 7]: 15%
growth inhibition [1, 8]: 96% (active)
growth inhibition ([1]; at 50.0 µM): 91.8% (active)
growth inhibition [2, 7]: -2%
growth inhibition [2, 8]: 98% (active)
growth inhibition ([2]; at 50.0 µM): 79.2% (active)
growth inhibition [3, 7]: 10%
growth inhibition [3, 8]: 93% (active)
growth inhibition ([3]; at 50.0 µM): 91.6% (active)
growth inhibition [4, 7]: 19%
growth inhibition [4, 8]: 95% (active)
growth inhibition ([4]; at 50.0 µM): 48.2%
growth inhibition [5, 7]: 1%
growth inhibition [5, 8]: 94% (active)
growth inhibition ([5]; at 50.0 µM): 88.5% (active)
growth inhibition [6, 7]: 12%
growth inhibition [6, 8]: 97% (active)
growth inhibition ([6]; at 50.0 µM): 93.3% (active)

C[C@]12C/C(=C/O)C(=O)C(O)=C1CC[C@@H]1C2CC[C@@]2(C)C1CC[C@@H]2O (stereo not given in full)
growth inhibition [1, 7]: 6%
growth inhibition [1, 8]: 56%
growth inhibition ([1]; at 50.0 µM): 78.9% (active)
growth inhibition [2, 7]: 5%
growth inhibition [2, 8]: 33%
growth inhibition ([2]; at 50.0 µM): 59.4%
growth inhibition [3, 7]: 4%
growth inhibition [3, 8]: 70% (active)
growth inhibition ([3]; at 50.0 µM): 52.2%
growth inhibition [4, 7]: 6%
growth inhibition [4, 8]: 52%
growth inhibition ([4]; at 50.0 µM): 62.2%
growth inhibition [5, 7]: -39%
growth inhibition [5, 8]: 81% (active)
growth inhibition ([5]; at 50.0 µM): 79.4% (active)
growth inhibition [6, 7]: 8%
growth inhibition [6, 8]: 74% (active)
growth inhibition ([6]; at 50.0 µM): 89.2% (active)

N#CC(C#N)=Cc1ccc(Cl)o1
growth inhibition [1, 7]: 2%
growth inhibition [1, 8]: 54%
growth inhibition ([1]; at 50.0 µM): 59.6%
growth inhibition [2, 7]: 4%
growth inhibition [2, 8]: 47%
growth inhibition ([2]; at 50.0 µM): 50%
growth inhibition [3, 7]: 2%
growth inhibition [3, 8]: 24%
growth inhibition ([3]; at 50.0 µM): 61.8%
growth inhibition [4, 7]: -6%
growth inhibition [4, 8]: 26%
growth inhibition ([4]; at 50.0 µM): 42.4%
growth inhibition [5, 7]: -2%
growth inhibition [5, 8]: 35%
growth inhibition ([5]; at 50.0 µM): 45%
growth inhibition [6, 7]: 1%
growth inhibition [6, 8]: 29%
growth inhibition ([6]; at 50.0 µM): 82.8% (active)

[C-]#[O+].[C-]#[O+].[Mo].[N-]=Nc1ccc([N+](=O)[O-])cc1.[c-]1[c-][c-][cH-][c-]1
growth inhibition [1, 7]: -1%
growth inhibition [1, 8]: 69%
growth inhibition ([1]; at 50.0 µM): 93.7% (active)
growth inhibition [2, 7]: -6%
growth inhibition [2, 8]: 55%
growth inhibition ([2]; at 50.0 µM): 21.3%
growth inhibition [3, 7]: 2%
growth inhibition [3, 8]: 86% (active)
growth inhibition ([3]; at 50.0 µM): 84.9% (active)
growth inhibition [4, 7]: 9%
growth inhibition [4, 8]: 26%
growth inhibition ([4]; at 50.0 µM): 8.7%
growth inhibition [5, 7]: -12%
growth inhibition [5, 8]: 71% (active)
growth inhibition ([5]; at 50.0 µM): 4.95%
growth inhibition [6, 7]: 2%
growth inhibition [6, 8]: 75% (active)
growth inhibition ([6]; at 50.0 µM): 79.3% (active)

CN1C2CCC1c1c([nH]c3ccccc13)C2 (stereo not given)
growth inhibition [1, 7]: -22%
growth inhibition [1, 8]: -23%
growth inhibition ([1]; at 50.0 µM): 3.25%
growth inhibition [2, 7]: -9%
growth inhibition [2, 8]: -3%
growth inhibition ([2]; at 50.0 µM): 18.5%
growth inhibition [3, 7]: -7%
growth inhibition [3, 8]: -10%
growth inhibition ([3]; at 50.0 µM): 20.6%
growth inhibition [4, 7]: -19%
growth inhibition [4, 8]: -3%
growth inhibition ([4]; at 50.0 µM): 42%
growth inhibition [5, 7]: -7%
growth inhibition [5, 8]: -1%
growth inhibition ([5]; at 50.0 µM): 6.25%
growth inhibition [6, 7]: -7%
growth inhibition [6, 8]: -12%
growth inhibition ([6]; at 50.0 µM): 12.4%

CCC[CH2][Sn]1([CH2]CCC)[O]C2C(O)OC(CO)C(O)C2[O]1 (stereo not given)
growth inhibition [1, 7]: 84% (active)
growth inhibition [1, 8]: 99% (active)
growth inhibition ([1]; at 50.0 µM): 99% (active)
growth inhibition [2, 7]: 74% (active)
growth inhibition [2, 8]: 99% (active)
growth inhibition ([2]; at 50.0 µM): 99.3% (active)
growth inhibition [3, 7]: 82% (active)
growth inhibition [3, 8]: 99% (active)
growth inhibition ([3]; at 50.0 µM): 99% (active)
growth inhibition [4, 7]: 64%
growth inhibition [4, 8]: 99% (active)
growth inhibition ([4]; at 50.0 µM): 99% (active)
growth inhibition [5, 7]: 80% (active)
growth inhibition [5, 8]: 99% (active)
growth inhibition ([5]; at 50.0 µM): 98.7% (active)
growth inhibition [6, 7]: 81% (active)
growth inhibition [6, 8]: 99% (active)
growth inhibition ([6]; at 50.0 µM): 98.6% (active)
